# Values without a mark were called inactive. Records with an inconclusive call do not appear. Where a call stands in place of a potency, no number is given. Active and inactive are the calls of the source. Unless noted, calls come from the whole dose curve; as a rule, active = well fitted curve in the direction sought with a large enough effect in the repeat runs; inconclusive = weak or mixed curves; inactive = no such curve, though single readings can be large; an effect the other way counts as inactive or inconclusive.
# Key:
# [1] = qHTS assay to identify small molecule agonists of the TGF-beta/Smad signaling pathway - cell viability counter screen (AID 1346829); note: top concentration of the series differs between compounds; nearly all actives have a fitted effect of over 45% in size
# Outline: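 SBE-bla HEK 293T cells plated overnight, compound exposure 5 hr at 37 C. Viability read in the same wells by CellTiter-Glo luminescence after 30 min at room temperature, following the beta-lactamase read.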
# [2] = qHTS assay to identify small molecule agonists of the TGF-beta/Smad signaling pathway (AID 1346859; active = well fitted activation curve with a large enough effect in the signal ratio in the repeat runs, not every such curve was filed as active; the % refers to the signal ratio; note: series mostly up to about 77 µM)
# Outline: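 Screening used HEK 293T SBE-bla cells at 4,000/well. Test agents: 5 hr, 37 C. Detection: FRET substrate, 2 hr RT, then excitation 405 nm with emissions at 460 and 530 nm.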
# [3] = Caspase-3/7 induction in HepG2 cells by small molecules, qHTS assay (AID 1346978); note: nearly all actives have a fitted effect of over 15% in size
# Outline: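 Caspase-3/7 induction was measured by Caspase-Glo 3/7 luminescence (30 min, room temperature) after a 17 hr compound exposure of wild-type HepG2 cells seeded at 2,000 per well and pre-incubated 5 hr.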
# [4] = Caspase-3/7 induction in CHO-K1 cells by small molecules, qHTS cell viability counter screen (AID 1346979); note: nearly all actives have a fitted effect of over 35% in size
# Outline: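 Following a 5hr settling period, CHO-K1 cells at 1,500 per well received DMSO-dissolved compounds. Cell viability was quantified 16hr later by CellTiter-Fluor fluorescence, measured after 1hr with reagent at 37C.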
# [5] = Caspase-3/7 induction in CHO-K1 cells by small molecules, qHTS assay (AID 1346980); note: nearly all actives have a fitted effect of over 15% in size
# Outline: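 Luminescent Caspase-Glo 3/7 read (30min, room temperature) quantified apoptosis induction. Cells were wild-type CHO-K1, treated with compound for 17hr at 37 C and 5% CO2.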
# [6] = Caspase-3/7 induction in HepG2 cells by small molecules, qHTS cell viability counter screen (AID 1346981); note: series mostly up to about 92 µM; nearly all actives have a fitted effect of over 30% in size
# Outline: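 Treatment of HepG2 cells with DMSO-delivered compounds ran 16 hr at 37 C following a 5-hr pre-incubation of 2,000 cells/well. CellTiter-Fluor fluorescence, read after 1 hr, served as the viability measure in a qHTS format.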
# [7] = target: Nuclear receptor subfamily 1 group I member 2 (Homo sapiens) (UniProt O75469); assay: Human pregnane X receptor (PXR) small molecule agonists, qHTS assay (AID 1346982); note: nearly all actives have a fitted effect of over 35% in size; note: potency is the fitted concentration of half-maximal effect
# Chain of Nuclear receptor subfamily 1 group I member 2 (Homo sapiens) (O75469 whole entry, looked up): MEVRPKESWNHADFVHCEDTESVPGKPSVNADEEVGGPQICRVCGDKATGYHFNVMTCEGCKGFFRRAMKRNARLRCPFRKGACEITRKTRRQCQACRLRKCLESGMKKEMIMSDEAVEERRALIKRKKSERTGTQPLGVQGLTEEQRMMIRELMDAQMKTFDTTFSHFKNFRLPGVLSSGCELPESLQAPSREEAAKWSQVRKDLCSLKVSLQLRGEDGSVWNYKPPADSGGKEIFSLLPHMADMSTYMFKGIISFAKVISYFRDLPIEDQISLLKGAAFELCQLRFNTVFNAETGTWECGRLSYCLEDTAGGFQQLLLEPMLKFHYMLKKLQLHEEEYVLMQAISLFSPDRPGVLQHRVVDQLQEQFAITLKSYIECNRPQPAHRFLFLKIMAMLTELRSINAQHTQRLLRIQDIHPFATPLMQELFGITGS
# Outline: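 Stable HepG2 line reporting PXR-mediated CYP3A4 expression via luciferase. Treatment: 24 hr with compounds in DMSO at 37 C. Detection: ONE-Glo luminescence.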
# [8] = target: Nuclear receptor subfamily 1 group I member 2 (Rattus norvegicus) (UniProt Q9R1A7); assay: Rat pregnane X receptor (rPXR) activation by small molecules, qHTS assay (AID 1346983); conditions: rPXR luciferase reporter cells, One-Glo luminescence, 24 h; max activation: stronger effect = higher value; note: nearly all actives have a fitted effect of over 20% in size
# Chain of Nuclear receptor subfamily 1 group I member 2 (Rattus norvegicus) (Q9R1A7 whole entry, looked up): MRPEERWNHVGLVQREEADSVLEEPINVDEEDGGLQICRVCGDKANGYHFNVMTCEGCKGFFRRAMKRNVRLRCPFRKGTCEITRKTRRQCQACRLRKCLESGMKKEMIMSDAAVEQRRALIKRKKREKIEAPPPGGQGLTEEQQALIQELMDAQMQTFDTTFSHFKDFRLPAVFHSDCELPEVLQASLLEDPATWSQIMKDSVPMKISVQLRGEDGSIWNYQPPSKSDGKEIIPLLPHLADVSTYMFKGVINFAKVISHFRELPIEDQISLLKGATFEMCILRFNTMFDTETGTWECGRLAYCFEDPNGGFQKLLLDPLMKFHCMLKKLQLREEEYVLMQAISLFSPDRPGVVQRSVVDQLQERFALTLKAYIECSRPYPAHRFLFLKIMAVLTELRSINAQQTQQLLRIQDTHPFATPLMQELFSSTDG
# Outline: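 Luminescent readout (One-Glo luciferase, 30 min room temperature) followed 24 hr compound treatment at 37 C of rPXR cells plated 2,000 per well and preincubated 5hr; qHTS format with compounds delivered in DMSO.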
# [9] = target: Nuclear receptor subfamily 1 group I member 2 (Homo sapiens) (UniProt O75469); assay: CYP3A4 induction through human pregnane X receptor (PXR) by small molecules, qHTS assay (AID 1346984); note: nearly all actives have a fitted effect of over 40% in size
# Outline: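 After 24 h at 37C with compound, DPX-2 cells (HepG2, co-transfected PXR response element and CYP3A4 promoter-luciferase) got 3uM final P450-Glo Luciferin-IPA for 3 h; One-Glo luminescence followed.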
# [10] = target: Nuclear receptor subfamily 1 group I member 2 (Homo sapiens) (UniProt O75469); assay: Human pregnane X receptor (PXR) activation by small molecules, qHTS assay (AID 1346985); note: nearly all actives have a fitted effect of over 40% in size
# Outline: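 DPX-2 cells (HepG2 co-transfected with a PXR response element and a CYP3A4-promoter luciferase construct) were seeded at 2,000 per well, rested 5 hr at 37C, then exposed to DMSO-dissolved compounds for 24 hr. Activation was read as luciferase luminescence.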
# [11] = target: Cytochrome P450 2C19 (Homo sapiens) (UniProt P33261); assay: Cytochrome P450 Family 2 Subfamily C Member 19 (CYP2C19) small molecule antagonists: luciferase reporter qHTS assay (AID 1671197); note: nearly all actives have a fitted effect of over 65% in size; note: potency is the fitted concentration of half-maximal effect
# Chain of Cytochrome P450 2C19 (Homo sapiens) (P33261 whole entry, looked up): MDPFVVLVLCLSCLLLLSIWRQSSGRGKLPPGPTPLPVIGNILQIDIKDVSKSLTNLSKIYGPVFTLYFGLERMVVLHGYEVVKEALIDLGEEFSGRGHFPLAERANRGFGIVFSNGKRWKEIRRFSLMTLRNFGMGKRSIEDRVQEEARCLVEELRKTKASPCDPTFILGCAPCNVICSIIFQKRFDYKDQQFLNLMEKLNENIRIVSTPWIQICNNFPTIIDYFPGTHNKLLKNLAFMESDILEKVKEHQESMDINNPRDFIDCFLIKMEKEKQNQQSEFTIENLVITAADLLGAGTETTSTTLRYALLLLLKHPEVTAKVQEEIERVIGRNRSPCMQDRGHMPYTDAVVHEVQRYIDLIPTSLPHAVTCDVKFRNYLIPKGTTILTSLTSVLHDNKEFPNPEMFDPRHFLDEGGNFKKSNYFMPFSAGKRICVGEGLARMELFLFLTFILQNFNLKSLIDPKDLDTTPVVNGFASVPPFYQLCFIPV
# Outline: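 P450-Glo CYP2C19 system: enzyme-substrate mix with compound 10 min at room temperature, then NADPH regeneration solution, 1 h at 37C. Proluciferin-to-luciferin conversion detected by luminescence after 20 min with detection reagent; ketoconazole as positive control.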
# [12] = target: Cytochrome P450 1A2 (Homo sapiens) (UniProt P05177); assay: Cytochrome P450 Family 1 Subfamily A Member 2 (CYP1A2) small molecule antagonists: luciferase reporter qHTS assay (AID 1671199); note: nearly all actives have a fitted effect of over 50% in size; note: potency is the fitted concentration of half-maximal effect
# Chain of Cytochrome P450 1A2 (Homo sapiens) (P05177 whole entry, looked up): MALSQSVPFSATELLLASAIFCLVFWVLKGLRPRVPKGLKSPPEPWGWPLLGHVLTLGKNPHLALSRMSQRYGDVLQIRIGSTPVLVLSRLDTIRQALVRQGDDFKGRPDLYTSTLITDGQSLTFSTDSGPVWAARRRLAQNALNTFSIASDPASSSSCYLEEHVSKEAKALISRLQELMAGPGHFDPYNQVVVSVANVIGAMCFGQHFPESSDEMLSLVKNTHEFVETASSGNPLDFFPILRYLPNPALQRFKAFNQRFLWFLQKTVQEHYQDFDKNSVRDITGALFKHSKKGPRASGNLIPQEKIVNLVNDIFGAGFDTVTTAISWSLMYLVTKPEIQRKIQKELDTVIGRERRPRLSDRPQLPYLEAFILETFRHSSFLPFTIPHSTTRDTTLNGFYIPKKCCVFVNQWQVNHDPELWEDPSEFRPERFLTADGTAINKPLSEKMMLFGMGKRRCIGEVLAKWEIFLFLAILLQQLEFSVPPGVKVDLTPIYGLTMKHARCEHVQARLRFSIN
# Outline: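 Read-out is luminescence from luciferin detection reagent (20 min) proportional to CYP1A2 activity; compounds in DMSO preincubated 10 min with enzyme and proluciferin substrate, then NADPH regeneration solution, 1 h, room temperature.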
# [13] = target: Voltage-gated inwardly rectifying potassium channel KCNH2 (Homo sapiens) (UniProt Q12809); assay: Human Ether-a-go-go-Related Gene (hERG) channel small molecule antagonists: fluorescence cell-based qHTS assay (AID 1671200);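 note: hERG-expressing U2OS cells given a thallium stimulus after FluxOR II dye loading; series mostly up to about 77 µM; nearly all actives have a fitted effect of over 50% in size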
# Chain of Voltage-gated inwardly rectifying potassium channel KCNH2 (Homo sapiens) (Q12809 whole entry, looked up): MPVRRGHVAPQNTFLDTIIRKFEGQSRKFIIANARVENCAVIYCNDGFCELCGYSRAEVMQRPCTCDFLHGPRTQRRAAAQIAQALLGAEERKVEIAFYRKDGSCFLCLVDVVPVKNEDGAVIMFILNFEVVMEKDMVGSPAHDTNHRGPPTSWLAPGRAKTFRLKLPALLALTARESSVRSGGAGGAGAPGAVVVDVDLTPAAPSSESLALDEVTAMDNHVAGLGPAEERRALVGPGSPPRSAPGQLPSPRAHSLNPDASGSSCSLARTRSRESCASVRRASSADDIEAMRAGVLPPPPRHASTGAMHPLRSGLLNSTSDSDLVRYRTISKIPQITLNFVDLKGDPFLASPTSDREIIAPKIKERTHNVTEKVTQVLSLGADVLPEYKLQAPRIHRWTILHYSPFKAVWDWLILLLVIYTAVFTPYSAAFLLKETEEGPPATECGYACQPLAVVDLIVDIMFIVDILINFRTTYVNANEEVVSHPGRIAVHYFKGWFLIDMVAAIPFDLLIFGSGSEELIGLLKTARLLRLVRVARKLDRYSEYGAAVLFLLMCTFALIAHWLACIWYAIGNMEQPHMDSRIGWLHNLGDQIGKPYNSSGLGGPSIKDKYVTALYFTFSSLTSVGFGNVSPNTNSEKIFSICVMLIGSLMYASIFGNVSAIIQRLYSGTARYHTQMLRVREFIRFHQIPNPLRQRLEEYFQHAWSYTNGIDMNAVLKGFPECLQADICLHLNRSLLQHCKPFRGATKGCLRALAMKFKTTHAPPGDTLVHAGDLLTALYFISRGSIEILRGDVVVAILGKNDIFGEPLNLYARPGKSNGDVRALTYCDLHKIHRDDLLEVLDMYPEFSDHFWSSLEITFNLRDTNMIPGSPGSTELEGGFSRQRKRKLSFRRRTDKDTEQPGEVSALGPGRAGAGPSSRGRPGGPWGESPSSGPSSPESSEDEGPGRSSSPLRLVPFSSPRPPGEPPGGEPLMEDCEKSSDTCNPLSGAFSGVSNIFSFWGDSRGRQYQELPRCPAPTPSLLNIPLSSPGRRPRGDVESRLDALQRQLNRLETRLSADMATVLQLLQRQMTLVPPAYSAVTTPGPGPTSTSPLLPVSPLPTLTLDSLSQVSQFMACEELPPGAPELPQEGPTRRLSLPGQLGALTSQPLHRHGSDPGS
# Outline: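 In this thallium-flux screen, overnight-cultured U2OS cells bearing the channel are dye-loaded in darkness for an hour, rested 10 min at room temperature, and then monitored kinetically at 480/540 nm for two minutes post-stimulus.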
# [14] = target: Cytochrome P450 3A4 (Homo sapiens) (UniProt P08684); assay: Cytochrome P450 Family 3 Subfamily A Member 4 (CYP3A4) small molecule antagonists: luciferase reporter qHTS assay (AID 1671201); note: series mostly up to about 120 µM; nearly all actives have a fitted effect of over 50% in size
# Chain of Cytochrome P450 3A4 (Homo sapiens) (P08684 whole entry, looked up): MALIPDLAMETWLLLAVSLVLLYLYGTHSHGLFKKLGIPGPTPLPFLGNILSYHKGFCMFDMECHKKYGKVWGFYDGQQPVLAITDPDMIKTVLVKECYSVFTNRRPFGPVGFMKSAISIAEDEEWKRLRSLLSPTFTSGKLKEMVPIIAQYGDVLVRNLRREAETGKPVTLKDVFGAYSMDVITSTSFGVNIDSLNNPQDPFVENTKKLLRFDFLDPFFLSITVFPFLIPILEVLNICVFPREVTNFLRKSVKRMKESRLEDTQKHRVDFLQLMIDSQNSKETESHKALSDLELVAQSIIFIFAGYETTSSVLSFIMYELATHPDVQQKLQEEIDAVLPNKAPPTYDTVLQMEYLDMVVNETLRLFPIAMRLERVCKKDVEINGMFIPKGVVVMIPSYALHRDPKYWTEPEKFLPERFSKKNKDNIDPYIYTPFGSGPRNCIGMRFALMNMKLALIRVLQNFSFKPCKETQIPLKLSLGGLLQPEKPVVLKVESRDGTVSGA
# Outline: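 CYP3A4 activity was followed with a P450-Glo proluciferin substrate. Test compounds in DMSO were preincubated 10 min; NADPH regeneration then ran 1 h, and light output was read 20 min after detection reagent.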
# [15] = Human pregnane X receptor (PXR) small molecule agonists, qHTS cell viability counter screen (AID 1346977); note: nearly all actives have a fitted effect of over 50% in size
# Outline: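 In each well, the PXR reporter HepG2 line was checked for viability: CellTiter-Fluor reagent added 23hr post-dosing, fluorescence read after 1hr incubation at 37C.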
# [16] = target: Cytochrome P450 2D6 (Homo sapiens) (UniProt P10635); assay: Cytochrome P450 Family 2 Subfamily D Member 6 (CYP2D6) small molecule antagonists: luciferase reporter qHTS assay (AID 1671196); note: nearly all actives have a fitted effect of over 50% in size; note: potency is the fitted concentration of half-maximal effect
# Chain of Cytochrome P450 2D6 (Homo sapiens) (P10635 whole entry, looked up): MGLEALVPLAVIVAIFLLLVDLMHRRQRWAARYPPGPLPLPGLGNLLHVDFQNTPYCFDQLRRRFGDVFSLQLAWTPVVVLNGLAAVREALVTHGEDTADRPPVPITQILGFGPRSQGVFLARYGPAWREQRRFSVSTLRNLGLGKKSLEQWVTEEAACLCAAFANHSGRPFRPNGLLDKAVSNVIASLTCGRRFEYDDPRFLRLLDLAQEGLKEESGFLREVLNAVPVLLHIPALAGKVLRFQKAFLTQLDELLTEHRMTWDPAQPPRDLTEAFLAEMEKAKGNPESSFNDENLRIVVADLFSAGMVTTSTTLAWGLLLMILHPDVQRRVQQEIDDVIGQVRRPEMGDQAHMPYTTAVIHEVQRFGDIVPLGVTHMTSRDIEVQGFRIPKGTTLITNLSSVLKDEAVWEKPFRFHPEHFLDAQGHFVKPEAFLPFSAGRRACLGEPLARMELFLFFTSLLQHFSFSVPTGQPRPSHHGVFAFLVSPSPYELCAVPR
# Outline: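 Chemicals tested for interference with CYP2D6 activity; proluciferin substrate, NADPH regeneration, 1 h at room temperature, luminescent detection.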
# [17] = target: Cytochrome P450 2C9 (Homo sapiens) (UniProt P11712); assay: Cytochrome P450 Family 2 Subfamily C Member 9 (CYP2C9) small molecule antagonists: luciferase reporter qHTS assay (AID 1671198); note: nearly all actives have a fitted effect of over 50% in size; note: potency is the fitted concentration of half-maximal effect
# Chain of Cytochrome P450 2C9 (Homo sapiens) (P11712 whole entry, looked up): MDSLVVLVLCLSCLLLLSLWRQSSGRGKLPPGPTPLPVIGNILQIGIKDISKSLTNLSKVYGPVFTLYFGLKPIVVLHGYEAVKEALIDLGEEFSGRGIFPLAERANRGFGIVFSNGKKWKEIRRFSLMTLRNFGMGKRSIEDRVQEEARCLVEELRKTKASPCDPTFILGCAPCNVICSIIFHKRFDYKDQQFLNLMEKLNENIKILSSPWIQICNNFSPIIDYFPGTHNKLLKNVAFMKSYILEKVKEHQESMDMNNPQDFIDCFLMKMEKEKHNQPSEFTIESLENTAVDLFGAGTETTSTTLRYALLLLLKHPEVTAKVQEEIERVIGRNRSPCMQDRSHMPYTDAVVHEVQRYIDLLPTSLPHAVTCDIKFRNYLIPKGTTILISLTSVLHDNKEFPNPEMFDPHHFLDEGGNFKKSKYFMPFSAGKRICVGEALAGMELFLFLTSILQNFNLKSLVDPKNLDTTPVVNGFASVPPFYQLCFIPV
# Outline: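 Enzyme-substrate mix preincubated with compound 10 min at room temperature; reaction started with NADPH regeneration solution, 1 h 37C. Luminescent luciferin product read after 20 min detection reagent.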
# [18] = target: Thyrotropin-releasing hormone receptor (Homo sapiens) (UniProt P34981); assay: qHTS assay to identify small molecule antagonists of the thyrotropin-releasing hormone receptor (TRHR) signaling pathway (AID 1346877; active = well fitted inhibition curve with a large enough effect in the repeat runs, not every such curve was filed as active; note: series mostly up to about 51 µM)
# Chain of Thyrotropin-releasing hormone receptor (Homo sapiens) (P34981 whole entry, looked up): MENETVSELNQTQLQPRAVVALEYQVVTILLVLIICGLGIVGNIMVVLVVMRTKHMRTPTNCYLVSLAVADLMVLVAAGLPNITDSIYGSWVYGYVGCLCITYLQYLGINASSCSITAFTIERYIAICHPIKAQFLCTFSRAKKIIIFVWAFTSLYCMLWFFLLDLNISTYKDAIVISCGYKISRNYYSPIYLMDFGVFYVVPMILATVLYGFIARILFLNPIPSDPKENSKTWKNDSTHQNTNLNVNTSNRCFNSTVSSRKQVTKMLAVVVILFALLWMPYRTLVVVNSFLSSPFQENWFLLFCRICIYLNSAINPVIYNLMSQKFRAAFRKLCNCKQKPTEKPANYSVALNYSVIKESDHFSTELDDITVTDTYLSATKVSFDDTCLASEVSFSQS
# Outline: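 Overnight-plated (18 h, 37 °C) HEK293 cells expressing TRHR were dye-loaded 2 h, treated with compound, then stimulated with TRH at 1 nM final. Fluorescence intensity was captured every second for 3 min.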
# [19] = target: Thyrotropin-releasing hormone receptor (Homo sapiens) (UniProt P34981); assay: qHTS assay to identify small molecule agonists of the thyrotropin-releasing hormone receptor (TRHR) signaling pathway (AID 1346891; calls by dose curve; note: series mostly up to about 58 µM)
# Outline: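 Readout was intracellular calcium fluorescence in TRHR-Hek293 cells. Cells were incubated 18 h, dye-loaded 2 h at 37 °C, and treated with compound in agonist mode.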
SMILES,outcome [1],outcome [2],outcome [3],Potency [4],outcome [5],outcome [6],Potency [7],max activation [8],outcome [9],outcome [10],Potency [11],Potency [12],Potency [13],Potency [14],outcome [15],Potency [16],Potency [17],outcome [18],Potency [19]
C[C@H]1COc2c(C3(N)CC3)c(F)cc3c(=O)c(C(=O)O)cn1c23,inactive,inactive,inactive,inactive,inactive,inactive,inactive,-2.87%,inactive,inactive,inactive,inactive,inactive,inactive,–,–,–,–,–
CC(=O)c1ccc2ccc3ccccc3c2c1,inactive,inactive,–,–,inactive,inactive,60.8 µM (active),–,–,–,22.3 µM (active),1.12 µM (active),inactive,–,inactive,inactive,12.6 µM (active),–,–
CN(C)c1ccncc1,inactive,inactive,inactive,inactive,inactive,–,inactive,–,–,–,inactive,inactive,inactive,inactive,inactive,31.7 µM (active),inactive,–,–
C/C(Cl)=C/CCl,inactive,inactive,inactive,inactive,–,–,inactive,–,–,–,–,inactive,inactive,inactive,inactive,inactive,inactive,–,–
CCOC(=O)CC,inactive,inactive,–,inactive,inactive,inactive,inactive,–,–,–,inactive,inactive,inactive,inactive,inactive,inactive,inactive,–,–
CCCCN=C(N)N=C(N)N,inactive,inactive,–,inactive,inactive,inactive,inactive,-2.74%,inactive,inactive,inactive,–,inactive,–,inactive,–,inactive,–,–
Cc1nnc(C(=O)NC(C)(C)c2nc(C(=O)NCc3ccc(F)cc3)c(O)c(=O)n2C)o1,inactive,–,inactive,inactive,inactive,–,inactive,–,–,–,inactive,–,–,–,inactive,inactive,inactive,inactive,inactive
